# Hits are enriched below; roughly 2.2% of the tested compounds scored in any of these assays.
# C2C12 statin: suppressors of simvastatin-induced myotoxicity in C2C12 myotubes | ATP luminescence, 48 h; scaled: DMSO 0, geranylgeraniol control 100 | rescue of ATP level, % at 7.49 µM | hit rate 0.78% among 330,000 | AID 602340;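 active means mean ATP rescue above about 67%, or every replicate alone reaching that limit, limit read from the data, passing the limit was not always enough; inconclusive means no clear call, values can overlap the other calls; inactive means mean under the limit and some replicate under it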;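 further: myotubes were challenged with 10 µM simvastatin during compound exposure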
# DENV2 CPE: DENV2-induced cell death inhibition; DENV2-infected cells, cytopathic effect rescue, plate reader; CPE inhibition, % at 9.99 µM; hit rate 1.7% among 350,000; in the data active means CPE inhibition above about 20%, passing the limit was not always enough; inconclusive means no clear call, values can overlap the other calls; tested in BHK-21 cells;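 further: 0% = median of neutral control wells and 100% = median of positive control wells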
# PvdQ acylase: blocks Pseudomonas aeruginosa PvdQ acylase activity; purified PvdQ acylase, fluorescence plate reader; inhibition, % at 10 µM; hit rate 0.063% among 340,000; in the data active means inhibition above about 30%, passing the limit was not always enough; inconclusive means no clear call, values can overlap the other calls;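 further: 0% = vehicle neutral wells and 100% = reference inhibitor wells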
# PGC1a acetyl inh: PGC1a acetylation modulation, inhibitor mode | AID 651687 | inhibition, % at 15.6 µM | U2OS PGC1a acetylation, AlphaScreen anti-acetyl-lysine; with virally co-expressed GCN5 acetyltransferase | hit rate 0.17% among 350,000;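 active means every replicate shows inhibition of at least 40%; inconclusive means mean inhibition at least 40% but some replicate below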;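 further: 0% = neutral control wells and 100% = positive control wells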
# miR-122 sensor: blocks miR-122 activity in Huh7 sensor cells. Huh7 miR-122 Renilla luciferase sensor, 48 h; neutral wells = 0, positive control = 100. activation (reporter increase), % at 12.5 µM. hit rate 0.3% among 340,000;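 active means mean replicate activation score at least 90 and every replicate individually at or above 90; inconclusive means only one of the two criteria met; inactive means neither criterion met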;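 further: higher luciferase means less miR-122 activity so hits act as miR-122 inhibitors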
# * marks the source's active call; other numbers are inactive results; ? = inconclusive; . = no result shown; ! = not confirmed by another sample; [ ] = dose if it differs, or a comment.
SMILES,C2C12 statin,DENV2 CPE,PvdQ acylase,PGC1a acetyl inh,miR-122 sensor
C[C@@H]1CN([C@@H](C)CO)C(=O)c2cc(C#Cc3ccc(F)cc3)cnc2O[C@@H]1CN(C)C,3,6,.,-1,0[16.7 µM]
CCc1nnc(NC(=O)c2ccc(F)c(S(=O)(=O)N3CCCCC3)c2)s1,5,69*,-1,.,.
O=C(Cc1cccs1)Nc1ccc(S(=O)(=O)N2CCCCC2)cc1,-5,.,-12,5,132*
O=C(Nc1ccc(F)cc1)N[C@@H]1C[C@@H]2O[C@H](CO)CC[C@@H]2O[C@@H]1CCc1ccc(-c2ccccc2)cc1,.,-16,.,6,.
CC=Cc1ccc2n(c1=O)C[C@H]1[C@H](CO)[C@@H](C(=O)NCCC)[C@@H]2N1C(=O)c1ccccc1F (mixture of isomers),-13,?,.,.,4[16.7 µM]
O=C(COC(=O)CC1CC2CCC1C2)Nc1ccccc1Cl (centres undefined),-7,-6,1,.,.
C[C@H](CO)N1C[C@H](C)[C@@H](CN(C)Cc2cncnc2)Oc2ncc(-c3ccc(C#N)cc3)cc2C1=O,-11,?,.,5,.
COC(=O)c1c(C)oc2ccc(NS(=O)(=O)c3cc(OC)ccc3OC)cc12,121*,.,2,-9,3
O=C(C1CCCCC1)N1CC(=O)N2[C@@H](CO)[C@H](c3ccc(C#CCc4ccccc4)cc3)[C@@H]2C1,.,-1,.,-9,.
CC(C)NC(=O)N(C)C[C@@H]1Oc2ccc(NS(=O)(=O)c3cccs3)cc2C(=O)N([C@@H](C)CO)C[C@H]1C,.,.,.,.,1[16.7 µM]
COc1ccc(Br)cc1C1SCCN1S(C)(=O)=O (centres undefined),118*,.,-13,-9,1
C[C@H]1CN([C@@H](C)CO)C(=O)Cc2cc(NC(=O)Nc3ccc(F)cc3)ccc2O[C@H]1CN(C)Cc1ccncc1,-36,?,.,-7,18[16.7 µM]
C[C@H](CO)N1C[C@H](C)[C@@H](CN(C)Cc2ccc3c(c2)OCO3)OCCCC[C@H](C)Oc2ccc(NS(=O)(=O)c3cccs3)cc2C1=O,.,-6,.,3,-2[16.7 µM]
CO[C@@H]1CN(C)C(=O)c2ccc(NC(C)=O)cc2OC[C@H](C)N(C(=O)c2cnccn2)C[C@H]1C,10,.,.,14,22[16.7 µM]
O=C(O)c1ccc(-n2c(-c3cc(-c4ccco4)[nH]n3)n[nH]c2=S)cc1,8,.,-9,0,-2
O=C(C[C@@H]1CC[C@H](NS(=O)(=O)c2ccccc2)[C@@H](CO)O1)NCc1ccncn1,-6,9,.,9,.
CN(C)CCCNC(CC(=O)Nc1cccc([N+](=O)[O-])c1)C(=O)O (centres undefined),.,48*,-6,-7,-5
CCN(C[C@H]1N[C@H](CO)[C@H]1c1ccc(-c2ccccc2)cc1)C(=O)COC,-1,-9,.,1,-12[16.7 µM]
Cc1[nH]c2ccccc2c1/C=N/NC(=O)c1cc(C(C)(C)C)[nH]n1,.,57*,.,-2,-1
CCOc1ccc2[nH]c3ncccc3c(=O)c2c1,16,30*,0,.,.
Cc1ccc(S(=O)(=O)N(C)C[C@H]2Oc3c(NC(=O)Nc4cccc5ccccc45)cccc3C(=O)N([C@H](C)CO)C[C@@H]2C)cc1,3,35*,.,-7,-3[16.7 µM]
N#C[C@H]1[C@H](c2ccc(C#Cc3ccc(F)cc3)cc2)[C@H](CO)N1C(=O)C1CC1,3,-5,.,-13,.
C/C=C/c1ccc([C@@H]2[C@H](C#N)N(C(=O)NC3CCCCC3)[C@H]2CO)cc1,2,77*,.,-16,.
COc1cccc(-c2ccc3c(c2)[C@H]2[C@H](CCN2S(=O)(=O)c2cn(C)cn2)[C@@H](CO)N3)c1,7,98*,.,-21,4[16.7 µM]
CC(C)NC(=O)N[C@H]1CC[C@@H](CC(=O)N2CCCCC2)O[C@@H]1CO,6,-1,.,9,-4[16.7 µM]
S=C1NCCN1CC1CCN(CCCC2CCCC2)CC1,7,72*,-14,9,-1
COc1cccc(C#Cc2cnc3c(c2)C(=O)N([C@H](C)CO)C[C@@H](C)[C@H](CN(C)C(=O)C2CCC2)O3)c1,-27,20*,.,7,-29[16.7 µM]
CCOc1ccc2nc(N/C(N)=N/C(=S)Nc3ccc(C)c(C)c3)nc(C)c2c1,.,108*,2,.,.
